PubChem BioAssay AID1159580 (chemical genetic matrix, 2015)
In all, about 5,500 compounds went through this assay and about 2,000 (36%) were called active. Not shown: some 18% with an inconclusive outcome. Rule as the data show it: active = normalized growth mostly below about 0.91 (no sharp cut-off); inconclusive = no clear call, values can overlap the other calls; inactive = mostly above about 0.92. The list shows a part of the results.

Assay: chemical genetic growth profiling, strain panel (AID 1159580);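 also: tested at 20 µM; growth read once vehicle control cultures reached saturation at 30 °C; 1 = growth at the plate median or of vehicle wells; lower values mean less growth of the strain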
Conditions: growth OD

Measured: normalized growth

CC(=O)CC1CCCCN1 (configuration not stated)
inactive: S. cerevisiae deletion strains, locus YJR075W, strain HOC1, stronger effect = lower value 1.01 | S. cerevisiae deletion strains, locus YKL009W, strain mrt4, stronger effect = lower value 0.996 | S. cerevisiae deletion strains, locus YKL068W, stronger effect = lower value 1 | S. cerevisiae deletion strains, locus YKL085W, strain MDH1 (second series), stronger effect = lower value 0.983 | S. cerevisiae deletion strains, locus YKL085W, strain MDH1, stronger effect = lower value 0.983 | S. cerevisiae deletion strains, locus YKL160W, strain elf1, stronger effect = lower value 1.02 | S. cerevisiae deletion strains, locus YKL190W, strain CNB1, stronger effect = lower value 1.02 | S. cerevisiae deletion strains, locus YKR001C, strain vps1, stronger effect = lower value 0.994 | S. cerevisiae deletion strains, locus YKR026C, strain gcn3, stronger effect = lower value 1.02 | S. cerevisiae deletion strains, locus YKR091W, strain srl3, stronger effect = lower value 1.02 | S. cerevisiae deletion strains, locus YLL001W, strain dnm1, stronger effect = lower value 1.02 | S. cerevisiae deletion strains, locus YLL026W, stronger effect = lower value 1.02 | S. cerevisiae deletion strains, locus YLL041C, strain sdh2, stronger effect = lower value 1.01 | S. cerevisiae deletion strains, locus YLR027C, strain aat2, stronger effect = lower value 1.03 | S. cerevisiae deletion strains, locus YLR039C, strain RIC1, stronger effect = lower value 1.06 | S. cerevisiae deletion strains, locus YLR058C, strain SHM2, stronger effect = lower value 1.02 | S. cerevisiae deletion strains, locus YLR102C, strain apc9, stronger effect = lower value 0.996 | S. cerevisiae deletion strains, locus YLR113W, strain HOG1, stronger effect = lower value 0.981 | S. cerevisiae deletion strains, locus YLR221C, strain rsa3, stronger effect = lower value 1.03 | S. cerevisiae deletion strains, locus YLR258W, strain gsy2, stronger effect = lower value 1.02 | S. cerevisiae deletion strains, locus YLR262C, strain YPT6 (second series), stronger effect = lower value 1.03 | S. cerevisiae deletion strains, locus YLR262C, strain YPT6, stronger effect = lower value 1.1 | S. cerevisiae deletion strains, locus YLR268W, strain sec22, stronger effect = lower value 0.993 | S. cerevisiae deletion strains, locus YLR320W, strain mms22, stronger effect = lower value 1.04 | S. cerevisiae deletion strains, locus YLR330W, strain CHS5, stronger effect = lower value 1.01 | S. cerevisiae deletion strains, locus YLR342W, strain FKS1 (second series), stronger effect = lower value 0.993 | S. cerevisiae deletion strains, locus YLR342W, strain FKS1, stronger effect = lower value 1.02 | S. cerevisiae deletion strains, locus YLR357W, strain rsc2, stronger effect = lower value 0.995 | S. cerevisiae deletion strains, locus YLR370C, strain arc18, stronger effect = lower value 1.02 | S. cerevisiae deletion strains, locus YLR371W, strain rom2, stronger effect = lower value 0.994 | S. cerevisiae deletion strains, locus YLR384C, strain iki3, stronger effect = lower value 1.01 | S. cerevisiae deletion strains, locus YLR418C, strain cdc73, stronger effect = lower value 1 | S. cerevisiae deletion strains, locus YML016C, strain PPZ1, stronger effect = lower value 1.02 | S. cerevisiae deletion strains, locus YML032C, strain rad52, stronger effect = lower value 0.982 | S. cerevisiae deletion strains, locus YML120C, strain ndi1, stronger effect = lower value 1.02 | S. cerevisiae deletion strains, locus YML124C, strain tub3, stronger effect = lower value 0.995 | S. cerevisiae deletion strains, locus YMR058W, strain fet3, stronger effect = lower value 1.02 | S. cerevisiae deletion strains, locus YMR078C, strain ctf18, stronger effect = lower value 0.99 | S. cerevisiae deletion strains, locus YMR125W, strain sto1, stronger effect = lower value 1 | S. cerevisiae deletion strains, locus YMR129W, stronger effect = lower value 1.01 | S. cerevisiae deletion strains, locus YMR205C, strain PFK2, stronger effect = lower value 1.04 | S. cerevisiae deletion strains, locus YMR223W, strain ubp8, stronger effect = lower value 0.997 | S. cerevisiae deletion strains, locus YMR231W, strain pep5, stronger effect = lower value 1.01 | S. cerevisiae deletion strains, locus YMR263W, strain SAP30, stronger effect = lower value 1.02 | S. cerevisiae deletion strains, locus YMR307W, strain GAS1, stronger effect = lower value 1.08 | S. cerevisiae deletion strains, locus YNL067W, strain RPL9B, stronger effect = lower value 1.02 | S. cerevisiae deletion strains, locus YNL071W, strain lat1, stronger effect = lower value 1.02 | S. cerevisiae deletion strains, locus YNL128W, strain TEP1, stronger effect = lower value 1.01 | S. cerevisiae deletion strains, locus YNL153C, strain GIM3, stronger effect = lower value 1.02 | S. cerevisiae deletion strains, locus YNL183C, strain NPR1, stronger effect = lower value 0.954 | S. cerevisiae deletion strains, locus YNL209W, strain ssb2, stronger effect = lower value 1.02 | S. cerevisiae deletion strains, locus YNL233W, strain BNI4, stronger effect = lower value 1.02 | S. cerevisiae deletion strains, locus YNL248C, strain rpa49, stronger effect = lower value 1.01 | S. cerevisiae deletion strains, locus YNL250W, strain rad50, stronger effect = lower value 0.993 | S. cerevisiae deletion strains, locus YNL271C, strain bni1, stronger effect = lower value 0.993 | S. cerevisiae deletion strains, locus YNL298W, strain CLA4, stronger effect = lower value 0.988 | S. cerevisiae deletion strains, locus YNL307C, strain MCK1, stronger effect = lower value 0.995 | S. cerevisiae deletion strains, locus YNL322C, strain KRE1 (second series), stronger effect = lower value 1.01 | S. cerevisiae deletion strains, locus YNL322C, strain KRE1, stronger effect = lower value 1.01 | S. cerevisiae deletion strains, locus YNR049C, strain mso1, stronger effect = lower value 1.02 | S. cerevisiae deletion strains, locus YNR052C, strain pop2, stronger effect = lower value 0.98 | S. cerevisiae deletion strains, locus YOL006C, strain TOP1, stronger effect = lower value 1.04 | S. cerevisiae deletion strains, locus YOL012C, strain htz1 0.894 | S. cerevisiae deletion strains, locus YOL147C, strain pex11, stronger effect = lower value 0.993 | S. cerevisiae deletion strains, locus YOR001W, strain rrp6, stronger effect = lower value 1 | S. cerevisiae deletion strains, locus YOR061W, strain CKA2, stronger effect = lower value 1.01 | S. cerevisiae deletion strains, locus YOR069W, strain VPS5, stronger effect = lower value 0.999 | S. cerevisiae deletion strains, locus YOR070C, strain gyp1, stronger effect = lower value 1.03 | S. cerevisiae deletion strains, locus YOR080W, strain dia2, stronger effect = lower value 1.02 | S. cerevisiae deletion strains, locus YOR083W, strain WHI5, stronger effect = lower value 1.03 | S. cerevisiae deletion strains, locus YOR106W, strain vam3, stronger effect = lower value 1.01 | S. cerevisiae deletion strains, locus YOR136W, strain idh2, stronger effect = lower value 0.977 | S. cerevisiae deletion strains, locus YOR144C, strain elg1, stronger effect = lower value 1 | S. cerevisiae deletion strains, locus YOR184W, strain ser1, stronger effect = lower value 0.974 | S. cerevisiae deletion strains, locus YOR231W, strain MKK1, stronger effect = lower value 0.983 | S. cerevisiae deletion strains, locus YOR265W, strain rbl2, stronger effect = lower value 1.01 | S. cerevisiae deletion strains, locus YOR270C, strain vph1, stronger effect = lower value 1.05 | S. cerevisiae deletion strains, locus YOR290C, strain snf2, stronger effect = lower value 1 | S. cerevisiae deletion strains, locus YOR316C, strain cot1, stronger effect = lower value 0.991 | S. cerevisiae deletion strains, locus YPL051W, strain arl3, stronger effect = lower value 1.03 | S. cerevisiae deletion strains, locus YPL055C, strain LGE1, stronger effect = lower value 1.04 | S. cerevisiae deletion strains, locus YPL078C, strain atp4, stronger effect = lower value 1.02 | S. cerevisiae deletion strains, locus YPL106C, strain sse1, stronger effect = lower value 1 | S. cerevisiae deletion strains, locus YPL240C, strain hsp82, stronger effect = lower value 1.01 | S. cerevisiae deletion strains, locus YPL241C, strain CIN2, stronger effect = lower value 0.995 | S. cerevisiae deletion strains, locus YPL256C, strain CLN2, stronger effect = lower value 0.967 | S. cerevisiae deletion strains, locus YPR119W, strain clb2, stronger effect = lower value 0.993 | S. cerevisiae deletion strains, locus YPR141C, strain kar3, stronger effect = lower value 0.99 | S. cerevisiae deletion strains, locus YPR163C, strain tif3, stronger effect = lower value 0.993 | S. cerevisiae deletion strains, locus YPR167C, strain met16, stronger effect = lower value 0.987 | S. cerevisiae deletion strains, strain wtn01, stronger effect = lower value 1 | S. cerevisiae strains, strain wild type, stronger effect = lower value 1.02
